# Test results as given in the supplement of paper PMC6411743.
# ± gives the standard deviation of the averaged measurements. Targets with the largest changes are over-represented here; the source holds about 6,500 in all.
# Compound: Nc1ncnc2c1ncn2[C@@H]1O[C@H](COP(=O)(O)OP(=O)(O)OP(=O)(O)O)[C@@H](O)[C@H]1O [adenosine triphosphate]
# Test: NP40-soluble protein abundance relative to vehicle (solubility fold change) (ratio); higher = more soluble protein in presence of ATP
# In short: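 Each value is a fold change relative to the detergent-processed vehicle, calculated per replicate from vsn-normalised intensities. Jurkat crude lysate received eight concentrations (0.1 to 10 mM) for 10 min at room temperature and 3 min at 37 °C, then was solubilised in 0.8% NP40 with benzonase (60 min, 4 °C). The ultracentrifuged supernatant was TMT-labelled and run by LC-MS/MS in three independent experiments.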
# Sequence of UniProt O43865 (O43865 whole entry): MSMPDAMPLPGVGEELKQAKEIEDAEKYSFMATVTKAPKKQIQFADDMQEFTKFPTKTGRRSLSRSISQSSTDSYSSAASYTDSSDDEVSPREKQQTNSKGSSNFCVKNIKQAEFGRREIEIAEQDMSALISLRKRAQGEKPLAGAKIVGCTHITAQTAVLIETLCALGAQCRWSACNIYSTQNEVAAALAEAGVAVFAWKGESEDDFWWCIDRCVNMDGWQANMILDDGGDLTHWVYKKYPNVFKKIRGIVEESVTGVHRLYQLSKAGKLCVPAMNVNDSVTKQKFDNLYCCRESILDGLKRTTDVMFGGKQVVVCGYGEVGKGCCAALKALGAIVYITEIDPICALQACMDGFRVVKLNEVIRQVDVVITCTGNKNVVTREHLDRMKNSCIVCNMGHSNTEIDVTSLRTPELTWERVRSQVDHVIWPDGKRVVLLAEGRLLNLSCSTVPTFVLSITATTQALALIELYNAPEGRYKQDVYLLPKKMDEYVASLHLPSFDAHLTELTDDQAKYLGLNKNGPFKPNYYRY
# Sequence of UniProt O43143 (O43143 whole entry): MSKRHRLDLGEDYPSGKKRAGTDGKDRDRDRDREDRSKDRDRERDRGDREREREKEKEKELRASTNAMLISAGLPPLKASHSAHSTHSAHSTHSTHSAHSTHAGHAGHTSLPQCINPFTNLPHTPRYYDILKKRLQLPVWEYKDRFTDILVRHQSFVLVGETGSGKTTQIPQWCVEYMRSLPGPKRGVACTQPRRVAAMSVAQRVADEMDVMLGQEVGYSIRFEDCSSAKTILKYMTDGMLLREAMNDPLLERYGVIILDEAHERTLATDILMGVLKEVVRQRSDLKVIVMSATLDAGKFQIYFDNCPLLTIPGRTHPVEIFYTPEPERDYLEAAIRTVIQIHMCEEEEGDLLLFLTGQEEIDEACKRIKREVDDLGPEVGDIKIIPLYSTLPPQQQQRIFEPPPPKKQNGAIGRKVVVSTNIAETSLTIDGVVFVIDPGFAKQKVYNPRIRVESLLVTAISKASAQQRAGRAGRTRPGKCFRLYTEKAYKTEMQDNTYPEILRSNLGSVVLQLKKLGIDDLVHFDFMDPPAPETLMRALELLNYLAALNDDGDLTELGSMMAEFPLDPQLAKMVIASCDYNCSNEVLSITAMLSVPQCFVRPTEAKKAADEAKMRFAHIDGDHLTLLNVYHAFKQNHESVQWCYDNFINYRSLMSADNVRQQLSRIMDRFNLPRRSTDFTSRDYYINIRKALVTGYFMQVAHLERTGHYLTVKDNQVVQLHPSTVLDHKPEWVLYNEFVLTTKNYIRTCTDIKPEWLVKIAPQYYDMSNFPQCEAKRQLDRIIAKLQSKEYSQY
# Sequence of UniProt Q16629 (Q16629 whole entry, one chain of several): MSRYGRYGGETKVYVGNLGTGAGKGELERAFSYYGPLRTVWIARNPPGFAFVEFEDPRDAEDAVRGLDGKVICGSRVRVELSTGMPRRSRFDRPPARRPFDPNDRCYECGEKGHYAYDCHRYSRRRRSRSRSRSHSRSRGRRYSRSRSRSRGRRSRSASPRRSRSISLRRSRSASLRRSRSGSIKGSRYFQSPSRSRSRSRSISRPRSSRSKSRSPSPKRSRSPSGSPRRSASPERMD
# Sequence of UniProt Q96EV2 (Q96EV2 whole entry, one chain of several): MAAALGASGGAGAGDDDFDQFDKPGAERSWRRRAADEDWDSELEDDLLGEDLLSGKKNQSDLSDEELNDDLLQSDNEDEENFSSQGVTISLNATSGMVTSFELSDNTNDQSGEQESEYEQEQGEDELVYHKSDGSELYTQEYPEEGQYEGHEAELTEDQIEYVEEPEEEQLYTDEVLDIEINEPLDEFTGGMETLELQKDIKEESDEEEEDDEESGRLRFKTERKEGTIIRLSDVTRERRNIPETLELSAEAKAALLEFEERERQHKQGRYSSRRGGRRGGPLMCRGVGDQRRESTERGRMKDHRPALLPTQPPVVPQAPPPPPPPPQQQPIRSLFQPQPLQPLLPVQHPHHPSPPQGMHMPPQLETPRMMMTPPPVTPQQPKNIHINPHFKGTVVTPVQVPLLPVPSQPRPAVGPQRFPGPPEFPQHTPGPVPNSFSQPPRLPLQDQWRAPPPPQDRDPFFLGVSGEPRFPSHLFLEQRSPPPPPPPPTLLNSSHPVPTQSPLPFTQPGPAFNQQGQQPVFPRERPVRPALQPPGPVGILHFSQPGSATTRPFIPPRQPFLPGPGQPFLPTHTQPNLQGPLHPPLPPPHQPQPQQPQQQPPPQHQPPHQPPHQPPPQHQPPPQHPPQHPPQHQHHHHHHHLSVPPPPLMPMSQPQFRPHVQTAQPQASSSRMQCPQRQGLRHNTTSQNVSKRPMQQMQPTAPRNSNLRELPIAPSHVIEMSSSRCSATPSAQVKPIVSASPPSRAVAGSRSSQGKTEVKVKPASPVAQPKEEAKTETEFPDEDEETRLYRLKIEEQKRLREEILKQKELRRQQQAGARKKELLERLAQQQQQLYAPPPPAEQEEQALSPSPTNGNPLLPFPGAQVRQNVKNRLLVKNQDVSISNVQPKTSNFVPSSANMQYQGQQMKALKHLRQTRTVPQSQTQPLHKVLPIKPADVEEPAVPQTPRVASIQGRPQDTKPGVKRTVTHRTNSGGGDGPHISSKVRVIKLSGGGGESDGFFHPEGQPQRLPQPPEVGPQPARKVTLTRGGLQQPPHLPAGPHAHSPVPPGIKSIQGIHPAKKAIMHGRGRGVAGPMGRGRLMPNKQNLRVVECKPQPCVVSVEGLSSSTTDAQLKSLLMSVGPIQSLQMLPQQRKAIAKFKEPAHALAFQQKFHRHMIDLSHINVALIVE
# Sequence of UniProt Q9NYF8 (Q9NYF8 whole entry, one chain of several): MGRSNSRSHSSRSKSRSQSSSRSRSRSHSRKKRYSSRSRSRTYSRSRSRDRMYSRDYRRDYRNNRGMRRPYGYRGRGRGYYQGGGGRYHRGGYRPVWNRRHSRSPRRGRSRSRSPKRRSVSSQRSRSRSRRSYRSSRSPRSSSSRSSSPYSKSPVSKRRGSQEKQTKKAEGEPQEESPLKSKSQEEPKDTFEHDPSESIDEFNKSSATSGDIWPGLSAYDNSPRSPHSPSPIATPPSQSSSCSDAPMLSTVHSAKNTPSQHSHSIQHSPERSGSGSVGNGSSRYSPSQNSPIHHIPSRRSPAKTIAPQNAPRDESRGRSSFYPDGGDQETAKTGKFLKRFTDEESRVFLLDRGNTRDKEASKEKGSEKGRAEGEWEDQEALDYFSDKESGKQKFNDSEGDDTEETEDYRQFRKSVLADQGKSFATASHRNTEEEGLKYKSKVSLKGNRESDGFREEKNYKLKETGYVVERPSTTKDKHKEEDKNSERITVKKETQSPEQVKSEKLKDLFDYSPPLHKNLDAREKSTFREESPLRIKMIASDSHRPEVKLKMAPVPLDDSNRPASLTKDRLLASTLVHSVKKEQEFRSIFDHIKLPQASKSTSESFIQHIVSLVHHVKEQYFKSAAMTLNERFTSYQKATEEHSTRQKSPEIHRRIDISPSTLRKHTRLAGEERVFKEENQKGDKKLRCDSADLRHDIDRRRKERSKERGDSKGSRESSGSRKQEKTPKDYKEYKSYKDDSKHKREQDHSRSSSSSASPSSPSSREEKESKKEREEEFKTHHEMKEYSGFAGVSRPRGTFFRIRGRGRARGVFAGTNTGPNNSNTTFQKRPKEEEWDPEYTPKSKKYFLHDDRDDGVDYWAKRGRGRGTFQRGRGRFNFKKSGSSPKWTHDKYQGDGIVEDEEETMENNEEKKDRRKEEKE
# Sequence of UniProt Q9BZF1 (Q9BZF1 whole entry, one chain of several): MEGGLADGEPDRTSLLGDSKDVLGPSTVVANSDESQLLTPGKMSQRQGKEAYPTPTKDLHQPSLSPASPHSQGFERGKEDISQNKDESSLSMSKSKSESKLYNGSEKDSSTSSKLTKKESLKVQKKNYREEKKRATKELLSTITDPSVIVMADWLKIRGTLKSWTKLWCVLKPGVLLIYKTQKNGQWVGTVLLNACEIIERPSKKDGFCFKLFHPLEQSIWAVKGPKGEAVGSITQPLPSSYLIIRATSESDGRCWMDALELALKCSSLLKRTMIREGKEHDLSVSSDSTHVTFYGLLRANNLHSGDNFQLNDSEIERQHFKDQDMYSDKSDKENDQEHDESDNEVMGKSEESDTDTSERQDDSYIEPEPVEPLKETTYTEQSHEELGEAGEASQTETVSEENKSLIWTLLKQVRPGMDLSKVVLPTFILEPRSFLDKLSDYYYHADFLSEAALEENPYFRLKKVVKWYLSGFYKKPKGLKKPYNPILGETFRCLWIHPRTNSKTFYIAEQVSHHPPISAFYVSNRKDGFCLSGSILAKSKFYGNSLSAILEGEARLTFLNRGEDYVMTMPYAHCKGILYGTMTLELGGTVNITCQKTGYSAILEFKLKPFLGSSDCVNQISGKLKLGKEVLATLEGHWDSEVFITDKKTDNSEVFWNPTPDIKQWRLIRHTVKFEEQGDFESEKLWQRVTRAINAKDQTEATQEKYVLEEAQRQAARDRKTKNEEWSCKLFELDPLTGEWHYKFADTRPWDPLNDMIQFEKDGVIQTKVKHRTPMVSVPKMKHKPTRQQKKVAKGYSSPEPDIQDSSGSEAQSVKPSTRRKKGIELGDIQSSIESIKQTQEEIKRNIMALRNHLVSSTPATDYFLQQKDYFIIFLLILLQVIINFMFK
# Sequence of UniProt Q8WV99 (Q8WV99 whole entry, one chain of several): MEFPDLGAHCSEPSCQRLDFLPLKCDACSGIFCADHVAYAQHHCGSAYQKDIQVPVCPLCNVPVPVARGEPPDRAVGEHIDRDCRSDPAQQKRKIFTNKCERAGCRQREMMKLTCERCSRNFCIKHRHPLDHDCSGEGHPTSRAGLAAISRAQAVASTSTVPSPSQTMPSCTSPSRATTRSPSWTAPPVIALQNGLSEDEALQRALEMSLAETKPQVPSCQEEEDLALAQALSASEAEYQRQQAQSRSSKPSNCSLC
Target,NP40-soluble protein abundance (concentration: 1mM),NP40-soluble protein abundance (concentration: 2mM),NP40-soluble protein abundance (concentration: 4mM),NP40-soluble protein abundance (concentration: 6mM),NP40-soluble protein abundance (concentration: 8mM),NP40-soluble protein abundance (concentration: 10mM)
A0A0B4J1Z1|C9JAB2|Q16629|Q16629-2|Q16629-3|Q16629-4 (UniProt Q16629),1.7 ± 0.28,1.77 ± 0.28,1.89 ± 0.28,2.04 ± 0.31,1.98 ± 0.38,2.09 ± 0.36
H7C5F5|Q9H2U1|Q9H2U1-2 (UniProt Q9H2U1),0.963 ± 0.068,0.979 ± 0.08,0.987 ± 0.073,1.01 ± 0.1,1.03 ± 0.088,1.02 ± 0.1
E9PJA7|Q9NYF8|Q9NYF8-2|Q9NYF8-3 (UniProt Q9NYF8),1.31 ± 0.092,1.41 ± 0.056,1.54 ± 0.086,1.7 ± 0.11,1.65 ± 0.07,1.7 ± 0.06
F8W060|Q9BZF1 (UniProt Q9BZF1),0.936 ± 0.018,0.933 ± 0.035,0.939 ± 0.018,0.927 ± 0.046,0.964 ± 0.013,0.959 ± 0.045
B4DEN4|E7EV05|E9PFU9|Q8WV99|Q8WV99-2 (UniProt Q8WV99),0.955 ± 0.084,0.953 ± 0.046,0.943 ± 0.059,0.958 ± 0.066,0.91 ± 0.037,0.902 ± 0.062
E5RG17|Q6P1N9 (UniProt Q6P1N9),0.989 ± 0.02,0.974 ± 0.013,0.965 ± 0.02,0.963 ± 0.052,0.937 ± 0.019,0.968 ± 0.019
J3KP06|Q8WWI1|Q8WWI1-2|Q8WWI1-3|Q8WWI1-4 (UniProt Q8WWI1),1.31 ± 0.026,1.41 ± 0.07,1.57 ± 0.067,1.65 ± 0.07,1.77 ± 0.057,1.96 ± 0.042
C9JJN9|Q8N3P4|Q8N3P4-2|Q8N3P4-3 (UniProt Q8N3P4),1.01 ± 0.053,0.984 ± 0.04,0.994 ± 0.068,0.9606 ± 0.0047,0.955 ± 0.039,0.979 ± 0.023
G5E9V5|G5E9W7|P82650 (UniProt P82650),1.01 ± 0.046,0.938 ± 0.079,0.892 ± 0.083,0.907 ± 0.18,0.88 ± 0.11,0.867 ± 0.1
F8WCD0|Q8NC42 (UniProt Q8NC42),0.964 ± 0.023,0.992 ± 0.013,1.08 ± 0.076,1.03 ± 0.029,0.945 ± 0.021,1 ± 0.076
UniProt O43865,0.982 ± 0.1,0.965 ± 0.063,0.963 ± 0.076,0.973 ± 0.1,0.96 ± 0.081,0.969 ± 0.043
J3KTD6|Q96GD4|Q96GD4-5 (UniProt Q96GD4),1.37 ± 0.16,1.47 ± 0.18,1.6 ± 0.16,1.58 ± 0.25,1.71 ± 0.032,1.76 ± 0.072
DHX15 (UniProt O43143),1.25 ± 0.079,1.24 ± 0.071,1.24 ± 0.079,1.24 ± 0.1,1.33 ± 0.074,1.29 ± 0.044
H7C0H2|Q96EV2|H0Y3K4 (UniProt Q96EV2),0.963 ± 0.093,0.942 ± 0.056,0.956 ± 0.086,0.982 ± 0.075,0.958 ± 0.067,0.951 ± 0.059
J3KPF0 (UniProt Q9Y4D8),1.08 ± 0.036,1.04 ± 0.068,1.05 ± 0.025,1.01 ± 0.1,1.02 ± 0.08,1 ± 0.044
